Target: T1, GST-NTL8 NAC domain (Arabidopsis thaliana, UniProt Q9XIN7 14-156)
T1 sequence: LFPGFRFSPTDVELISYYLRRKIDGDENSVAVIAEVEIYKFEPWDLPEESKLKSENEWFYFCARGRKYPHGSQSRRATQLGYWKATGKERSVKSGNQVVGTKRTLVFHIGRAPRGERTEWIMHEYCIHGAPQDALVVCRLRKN
Assay: universal protein binding microarray (PBM); transcription factors of Arabidopsis thaliana; high values mean tight binding
Conditions: protein: recombinant; tags: GST; chain copies: 2; dsDNA, one strand shown
How it was run: (§1)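 Protein amounts were determined by A280 or anti-GST western blot after glutathione–Sepharose 4B purification of GST-tagged proteins induced in cells, with zinc acetate included for zinc-finger proteins. Duplicate runs at 200 to 500 nM final were done on custom all-10-mer Agilent 4 × 180K arrays made double-stranded by primer extension. The normalised enrichment score (E-score) over gapped and ungapped 8-mers is the measure of binding.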

Sequence | binding signal [E-score]
CCTTTCCC | 0.421
AGGTTACC | 0.437
CGGTCAAA | 0.0552
CCTCTGAC | 0.12
ACGGTCAG | 0.0654
AGGGTCAA | 0.0535
AGGTAACC | 0.442
GGGAAACC | 0.443
GGAGGAAA | 0.459
AGGGTAAC | 0.416
AGTCAAGC | 0.0828
AGGTCAAC | 0.0726
GAGGGAAA | 0.472
ATTCCCCC | 0.402
AGGTTTCC | 0.457
CGAGGTCA | 0.0549
CTCGGTCA | 0.0649
CGGGGTCA | 0.107

Target: GST-WRKY1(266-371) (Arabidopsis thaliana, UniProt Q9SI37 266-371)
Sequence (Q9SI37 266-371): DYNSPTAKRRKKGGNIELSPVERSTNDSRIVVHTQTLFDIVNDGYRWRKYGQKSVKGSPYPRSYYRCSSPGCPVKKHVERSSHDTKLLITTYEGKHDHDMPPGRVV
Assay: as above
Conditions: protein: recombinant; tags: GST; dsDNA, one strand shown
How it was run: as §1

Sequence | binding signal [E-score]
GTCGTTGA | 0.43
ACGACCAA | 0.416
CGGTCAAA | 0.49
CCTCTGAC | 0.408
AGTCGTCG | 0.432
CGGTCAAC | 0.495
ACGGTCAG | 0.432
AGGGTCAA | 0.483
GGTCAATA | 0.482
CAATTGAC | 0.435
AAGTCGTC | 0.419
ATGGGTCA | 0.422
ACGGTCAA | 0.49
GACCGTCA | 0.407
ATTGACCG | 0.487
AGTCAAGC | 0.459
AGGTCAAC | 0.492
GGGTTGAC | 0.477
GTCGTCAA | 0.424
GGTCTTCA | 0.431
ACATTGAC | 0.465
GGTCAACA | 0.493
CGAGGTCA | 0.425
CTCGGTCA | 0.451
GTCAAGAC | 0.446
CGGGGTCA | 0.412
CTGGGTCA | 0.439
TGAGTCAA | 0.48
TACGGTCA | 0.442

Source: publication PMC4081100, “A DNA-binding-site landscape and regulatory network analysis for NAC transcription factors in Arabidopsis thaliana”
